Screening results (PubChem BioAssay)
HP1b chromo inh: HP1-beta chromodomain-methylated histone interaction inhibition; AlphaScreen HP1-beta / biotin-H3K9me3 peptide binding; Potency, µM (titrated, usually from 114 µM), for inactives: top-dose activity change, negative = inhibition, actives largely listed as inhibitors; actives 0.56% (n = 390,000); AID 540317; also: potency is read from the fitted curve at half-maximal effect; nearly all actives have a fitted effect of over 70% in size
Target sequence (P83916 whole entry, looked up): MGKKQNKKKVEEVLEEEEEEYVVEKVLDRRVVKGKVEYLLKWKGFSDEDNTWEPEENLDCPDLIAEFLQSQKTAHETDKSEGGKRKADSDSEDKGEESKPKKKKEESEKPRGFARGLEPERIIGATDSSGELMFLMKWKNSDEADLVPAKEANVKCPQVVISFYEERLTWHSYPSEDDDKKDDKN
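HP1-beta protein (50 nM final) preincubated 30 min at room temperature with biotinylated H3(1-18)K9me3 peptide (50 nM) in PBS pH 7.4, 0.01% Tween-20, then compound added for 30 min. AlphaScreen streptavidin donor/nickel chelate acceptor beads (10 ug/mL final), 30 min dark, luminescence read.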
PI5P4Ka inh: blocks human PI5P4K alpha kinase activity; P48426; PI5P4Kalpha enzyme, ADP-Glo luminescence, 60 min; hits give low values; max response, %; actives 1.2% (n = 330,000); active = max response of -50% or lower; inconclusive = between -30% and -50%; inactive = -30% or higher; also: value at the top dose of about 77 µM; % is scaled to controls: 0 for no effect and ±100 for the full control effect
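ADP-Glo luminescence end-point read after a 60 min room-temperature kinase reaction of PI5P4Kalpha plus substrate, initiated with ATP at 5 microM final. Buffer: 0.038 M HEPES pH 7.4, EGTA, 0.1% CHAPS, 5% DMSO.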
JMJD2A Tudor inh: blocks the human JMJD2A Tudor domain | O75164 | Potency, µM (doses to about 114 µM), for the others: at the highest dose activity change, negative = inhibition, usual class: inhibitors | AlphaScreen JMJD2A-Tudor / H3K4me3 peptide binding | actives 4.4% (n = 390,000) | AID 504339; also: potency is read from the fitted curve at half-maximal effect; % is scaled to controls: 0 for no effect and ±100 for the full control effect; nearly all actives have a fitted effect of over 50% in size
PLK1 PBD inh: inhibitors of human PLK1 polo-box domain binding | P53350 | Plk1 PBD binding of FITC phosphopeptide, fluorescence polarization | Potency, µM, for the others: max response, negative = inhibition, hits mostly inhibitors | actives 2.8% (n = 360,000); also: potency is read from the fitted curve at half-maximal effect; series mostly up to about 57 µM; % is scaled to controls: 0 for no effect and ±100 for the full control effect; nearly all actives have a fitted effect of over 65% in size
BAZ2B block: BAZ2B (human) inhibition; AlphaScreen BAZ2B-H3K14Ac peptide displacement; Potency, µM (series often up to 114 µM), for inactives: top-dose activity change, negative = inhibition, actives largely listed as inhibitors; actives 4.4% (n = 360,000); AID 504333; also: potency is read from the fitted curve at half-maximal effect; % is scaled to controls: 0 for no effect and ±100 for the full control effect; nearly all actives have a fitted effect of over 60% in size
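BAZ2B 50 nM plus b-H3(5-23)K14Ac 50 nM, PBS pH 7.4/0.01% Tween-20, 30 min RT; compound added (max 110 uM), 30 min RT; streptavidin donor/Ni-chelate acceptor beads 10 ug/mL final, 20 min dark; AlphaScreen read.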
G9a inh-1: blocks human histone lysine methyltransferase G9a. Q96KQ7. AID 504332. actives 8.8% (n = 350,000). G9a H3K9 monomethylation, AlphaScreen, 2 h. Potency, µM (titrated, usually from 102 µM), for the others: top-dose activity, negative = inhibition, usual class: inhibitors; also: potency is read from the fitted curve at half-maximal effect; % is scaled to controls: 0 for no effect and ±100 for the full control effect; nearly all actives have a fitted effect of over 75% in size
Target sequence (Q96KQ7 913-1193 limits assumed): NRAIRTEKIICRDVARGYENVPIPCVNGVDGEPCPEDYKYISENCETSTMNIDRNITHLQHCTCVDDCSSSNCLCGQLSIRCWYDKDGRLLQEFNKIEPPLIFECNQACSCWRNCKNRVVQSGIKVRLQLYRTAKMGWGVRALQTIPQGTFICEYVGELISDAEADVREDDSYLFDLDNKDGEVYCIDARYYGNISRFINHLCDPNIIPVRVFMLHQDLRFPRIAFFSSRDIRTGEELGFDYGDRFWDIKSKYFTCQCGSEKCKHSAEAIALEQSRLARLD
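Quantitative HTS format: methyltransferase activity on a biotin-tagged H3K9 peptide is measured by AlphaScreen, using a rabbit anti-monomethyl-H3K9 antibody with streptavidin donor and anti-IgG acceptor beads. Final levels are 20 nM enzyme, 500 nM peptide, 20 uM SAM; 2 h RT.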
JMJD2E inh: JMJD2E (human) demethylase inhibition, confirmation; shares compounds with JMJD2A Tudor inh; Recombinant JMJD2E, FDH-coupled NADH fluorescence (FDH is formaldehyde dehydrogenase); Potency, µM (top dose mostly 56.8 µM), inactives show at the top dose activity change, negative = inhibition, actives largely listed as inhibitors; actives 93% (n = 140); AID 2677
FDH inh: FDH (Pseudomonas putida) inhibition counter-screen | shares compounds with JMJD2A Tudor inh | FDH enzyme assay, NADH fluorescence kinetic | Potency, µM (titrated, usually from 56.7 µM), without a hit: at the highest dose activity, negative = inhibition, most hits filed as inhibitors | actives 10% (n = 140)
G9a inh-2: confirmation of human histone methyltransferase G9a inhibitors | G9a H3K9 monomethylation, AlphaScreen, 2 h | shares compounds with JMJD2A Tudor inh | Potency, µM, usual class: inhibitors | actives 89% (n = 370); also: potency is read from the fitted curve at half-maximal effect; nearly all actives have a fitted effect of over 65% in size
RGS4 inh: confirmation of human RGS4 inhibitors; shares compounds with JMJD2A Tudor inh; RGS4 GAP activity, Transcreener GDP fluorescence polarization; Potency, µM, hits mostly inhibitors; actives 80% (n = 25)
Target sequence (P49798 whole entry, looked up): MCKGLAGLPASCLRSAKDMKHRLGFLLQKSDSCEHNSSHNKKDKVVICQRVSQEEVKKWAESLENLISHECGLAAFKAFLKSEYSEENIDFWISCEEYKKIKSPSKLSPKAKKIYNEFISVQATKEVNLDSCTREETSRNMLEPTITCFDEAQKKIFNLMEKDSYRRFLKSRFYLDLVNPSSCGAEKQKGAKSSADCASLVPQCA
ADP-Glo interf: ADP-Glo luciferase interference, PI5P4K counter-screen. shares compounds with PI5P4Ka inh. ADP-Glo detection counter-screen, luciferase luminescence, no enzyme. Potency, µM (titrated, usually from 76.9 µM), without a hit: at the top dose activity change, negative = inhibition, actives largely listed as inhibitors. 1,100 tested, under 10 active
Numbers without * were called inactive; ? = inconclusive; nt = not tested or not shown; [ ] = another dose, or the depositor's remark. A selection: hits, their analogues and other compounds. The true share with any hit is near 12%. Unless noted, calls follow the shape of the dose curve; as a rule, active = well fitted curve in the direction sought with a large enough effect; inconclusive = small, poorly fitted or top-dose-only effect, or another doubt; inactive = no such curve, though single readings can be large; an effect the other way counts as inactive or inconclusive.

SMILES | HP1b chromo inh | PI5P4Ka inh | JMJD2A Tudor inh | PLK1 PBD inh | BAZ2B block | G9a inh-1 | G9a inh-2 | others
Cc1cccc(NC(=O)C(=O)c2cc(C)n(-c3ccccc3)c2C)c1C | 29% | nt | -15% | nt | -3% | -32%[59 µM] | nt
CN(CC(=O)Nc1cccc(F)c1)C(=O)c1cccc(-n2cccc2)c1 | ? | -82* | 28µM* | ? | 28µM* | ? | nt | ADP-Glo interf=4%
Cc1cc(C)c(-c2csc(-c3cc4ccccc4oc3=O)n2)cc1C | 162% | nt | 116% | nt | 42% | 57%[59 µM] | nt
COc1ccc(C)cc1NC(=O)C(NCC(O)c1ccccc1)c1ccccc1 (stereo not drawn) | ? | 6 | 10µM* | -4% | 22µM* | 2.8µM* | 14*
O=c1cc(-c2ccccc2)[nH]n1-c1nc2ccccc2[nH]1 | 20% | -76* | 56µM* | -8% | 28µM* | -53% | nt | ADP-Glo interf=2%
Cc1ccc(C(=O)Nc2ccc3c(c2)N(C)C(=O)c2ccccc2S3)cc1F | 22% | nt | -27% | nt | -7% | 3%[59 µM] | nt
COc1cccc(OCC(O)CN2CCN(c3ncccn3)CC2)c1 (stereo not drawn) | 38% | -7 | 3% | -8% | 2% | -5%[59 µM] | nt
CCn1c(CCCOc2ccc(Cl)cc2Cl)n[nH]c1=S | 34% | -13 | -23% | -5% | -30% | ? | nt
CC1CCCN(CC(=O)Nc2ccc(S(=O)(=O)N3CCCCC3)cc2)C1 (stereo not drawn) | 26% | nt | -13% | -2% | 6% | -7%[59 µM] | nt
CCOc1ccc(CC(=O)Nc2sc(Cc3ccccc3)cc2C(N)=O)cc1OCC | ? | nt | ? | 17µM* | -1% | 2.5µM* | 6.3*
Cc1csc(NC(=O)CSc2nc3sc(C)c(C)c3c(=O)[nH]2)n1 | ? | -57* | 0%[57.1 µM] | 2.4µM* | ? | ? | 0.89* | ADP-Glo interf=-1%
Cc1ccc(CNC(=O)c2c3c(nc4ccccc24)C(=O)N(C2CCCCC2)C3)cc1 | ? | nt | ? | nt | -9% | 13%[59 µM] | nt
COC(=O)c1cccc(Nc2c(-c3ccc(O)c(OC)c3)nc3nc[nH]n23)c1 | ? | nt | -33% | nt | -23% | ? | nt
Cc1ccc(C(CCN(Cc2ccccc2)C(=O)c2ccco2)c2ccco2)cc1 (stereo not drawn) | -5% | -58* | 20µM* | -26% | 32µM* | 50µM* | nt | ADP-Glo interf=-2%
O=C(O)c1cc2c(N3CCC(Cc4ccccc4)CC3)ncnc2s1 | 20% | nt | -20% | -16% | ? | -36% | nt | ADP-Glo interf=3%
COC(=O)CCC(=O)OC1(C)C(=O)C2=CN(CCN3CCOCC3)C(c3ccc(OC)cc3)=CC2=C(Br)C1=O (stereo not drawn) | nt | nt | nt | nt | -24% | -44%[59 µM] | nt
Cc1ccc(N(Cc2cc(=O)[nH]c3ccccc23)C(=O)c2ccco2)cc1 | 13% | 2 | 29% | -14% | ? | ? | 22*
Oc1ccc(NCc2ccccc2OCc2ccccc2F)cc1 | ? | -23 | 56µM* | -11% | 45µM* | 3.2µM* | nt | JMJD2E inh=20µM*;FDH inh=?
S=C(Nc1ccccn1)NC1CCCC1 | 26% | 0 | -18% | -12% | -23% | 0.35µM* | 3.2*
COC(=O)CNC(=O)C1Cc2ccccc2CN1S(=O)(=O)c1cccs1 (stereo not drawn) | 6% | -5 | 9% | 1% | 0% | 8% | nt | ADP-Glo interf=-4%
NC(=O)c1c(NC(=O)C2CC=CCC2C(=O)O)sc2c1CCCCC2 (stereo not drawn) | ? | -53* | 56µM* | 27µM* | ? | 8.9µM* | nt | ADP-Glo interf=-3%
Cc1ccc(S(=O)(=O)Nc2cccc(C(=O)NCC3(N4CCCCC4)CCCCC3)c2)cc1F | -2% | 1 | -14% | -6% | 8% | ? | nt
CC(C)c1ccc(Nc2c(-c3ccco3)nc3ccccn23)cc1 | -9% | nt | ? | nt | ? | ? | nt | RGS4 inh=?
O=C(COC(=O)c1ccco1)Nc1nc2c(F)c(F)c(F)cc2s1 | 9% | -53* | -19% | -28% | -2% | -7% | nt | ADP-Glo interf=2%
CCCCn1cnc2cc(NCc3ccc(OCC)cc3)ccc21 | ? | nt | 40µM* | nt | 22µM* | 2.5µM* | 6.5*
SMILES | HP1b chromo inh | PI5P4Ka inh | JMJD2A Tudor inh | PLK1 PBD inh | BAZ2B block | G9a inh-1 | G9a inh-2 | others
O=C(Nc1cccc(-c2csc(Nc3ccc(Cl)cc3)n2)c1)c1ccccc1 | -7% | -4 | ? | ? | -25% | -37%[59 µM] | nt
O=C1c2ccc(-c3ccc(Cl)c(C(F)(F)F)c3)cc2S(=O)(=O)c2cccc(C(=O)N3CCN(c4ccc(Cl)cn4)CC3)c21 | -9% | 6 | ? | -4% | nt | nt | nt
CCN(CC)CCOC(=O)c1ccc(NC(=O)c2cn(-c3ccccc3)nc2-c2cccs2)cc1 | 2% | 21 | -22% | -2% | -32% | -44% | nt | RGS4 inh=21*
O=C(CSC1=Nc2ccccc2N=C(c2ccc(F)cc2)C1)NCc1ccccc1Cl | 22%[57 µM] | nt | -4% | nt | -9% | 6%[59 µM] | nt
NS(=O)(=O)c1cccnc1Nc1ccc(Cl)c(Cl)c1 | 34% | -2 | 3% | -2% | -1% | -8%[59 µM] | nt
O=C(Nc1ccccc1)N1CC2(CCN(C(=O)c3cnccn3)CC2)C1 | nt | nt | nt | nt | nt | 9%[12.7 µM] | nt
Oc1ccc(NCc2ccccc2OCc2ccccc2Cl)cc1 | -10% | nt | ? | nt | 25µM* | ? | 11*
CN(C)C(CNC(=O)c1cc(-c2ccco2)nc2ccccc12)c1ccccc1 (stereo not drawn) | -12%[57 µM] | -54* | ? | ? | nt | nt | nt | ADP-Glo interf=-1%
COc1cccc(N=C2C(=O)N3CCCc4cccc2c43)c1 | -22% | -5 | -31% | -17% | -37% | ? | nt
